This note sets out measurements from PubChem BioAssay (NCI).

Several values for one entry are separate records, joined by “and”; a condition that tells them apart may be missing. Identical values can stand only once. About 83,000 compounds went through this panel and 20% of them were active in at least one assay; those are over-represented in the sample as a whole.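 Cell lines were cultured in 96-well plates, exposed to a single compound concentration, and assessed for percent growth 48 hours later.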 Activity calls are given as the source filed them. Rule for the calls: active = growth percent below 10; inactive = the rest.

In this assay the test system is MDA-MB-468 breast. The assay can be described thus: NCI-60 one-dose screen, 48 h (100 = growth as untreated, 0 = no growth, -100 = all killed). Particulars: 10 µM unless noted.
`COc1ccc2[nH]c(O)c(/C=c3/ccc4c(c3)N=C(c3ccc(F)cc3)N=4)c2c1`: the growth was 76% (inactive). With `Oc1c(Cl)cc(Cl)cc1Sc1cc(Cl)cc(Cl)c1O` the figure was 84% (inactive) and -2.78% (active) and 67.9% (inactive); with `CCN1C(=O)N(CC)C2C1NN=c1s/c(=C\c3cccc([N+](=O)[O-])c3)c(=O)n12` (stereo not drawn), 3.95% (active).
